Source: PubChem BioAssay
JMJD2A Tudor: JMJD2A Tudor domain (human) inhibition. AlphaScreen JMJD2A-Tudor / H3K4me3 peptide binding. Potency, µM (series often up to 114 µM), inactives show top-dose activity change, negative = inhibition, usual class: inhibitors. actives 4.4% (n = 390,000). AID 504339; further: on the % scale 0 is the no-effect control and ±100 the full control effect; nearly all actives have a fitted effect of over 50% in size
HP1b binding inh: inhibitors of HP1-beta chromodomain binding to methylated histone tails; P83916; AlphaScreen HP1-beta / biotin-H3K9me3 peptide binding; Potency, µM (titrated, usually from 114 µM), inactives show at the highest dose activity change, negative = inhibition, most hits filed as inhibitors; actives 0.56% (n = 390,000); AID 540317; further: nearly all actives have a fitted effect of over 70% in size
Target sequence (P83916 whole entry, looked up): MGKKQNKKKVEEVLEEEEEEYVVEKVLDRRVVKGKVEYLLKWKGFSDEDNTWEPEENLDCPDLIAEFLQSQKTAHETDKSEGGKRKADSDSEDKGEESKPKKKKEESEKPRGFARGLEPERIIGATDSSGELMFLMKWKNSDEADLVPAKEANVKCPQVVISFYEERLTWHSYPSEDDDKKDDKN
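HP1-beta protein (50 nM final) preincubated 30 min at room temperature with biotinylated H3(1-18)K9me3 peptide (50 nM) in PBS pH 7.4, 0.01% Tween-20, then compound added for 30 min. AlphaScreen streptavidin donor/nickel chelate acceptor beads (10 ug/mL final), 30 min dark, luminescence read.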
G9a inh: G9a (human) methyltransferase inhibition. Q96KQ7. G9a H3K9 monomethylation, AlphaScreen, 2 h. Potency, µM (titrated, usually from 102 µM), without a hit: at the highest dose activity, negative = inhibition, actives largely listed as inhibitors. actives 8.8% (n = 350,000); further: on the % scale 0 is the no-effect control and ±100 the full control effect; nearly all actives have a fitted effect of over 75% in size
Target sequence (Q96KQ7 913-1193 limits assumed): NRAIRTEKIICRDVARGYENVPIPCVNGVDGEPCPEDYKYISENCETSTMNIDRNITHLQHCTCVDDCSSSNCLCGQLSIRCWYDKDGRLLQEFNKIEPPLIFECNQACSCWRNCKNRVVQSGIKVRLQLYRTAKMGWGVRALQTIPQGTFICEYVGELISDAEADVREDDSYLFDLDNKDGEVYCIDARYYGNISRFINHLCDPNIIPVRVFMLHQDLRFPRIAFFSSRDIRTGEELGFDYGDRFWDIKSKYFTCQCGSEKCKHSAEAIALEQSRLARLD
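Methyltransferase reactions run at room temperature for 2 h (20 nM enzyme, 500 nM biotin-H3K9 peptide, 20 uM SAM) after a 15 min compound preincubation; product detected by AlphaScreen beads and anti-H3K9me1 antibody.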
BAZ2B block: BAZ2B (human) inhibition; Potency, µM (doses to about 114 µM), for the others: at the top dose activity change, negative = inhibition, actives largely listed as inhibitors; Q9UIF8; actives 4.4% (n = 360,000); AID 504333; AlphaScreen BAZ2B-H3K14Ac peptide displacement; further: on the % scale 0 is the no-effect control and ±100 the full control effect; nearly all actives have a fitted effect of over 60% in size
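BAZ2B 50 nM plus b-H3(5-23)K14Ac 50 nM, PBS pH 7.4/0.01% Tween-20, 30 min RT; compound added (max 110 uM), 30 min RT; streptavidin donor/Ni-chelate acceptor beads 10 ug/mL final, 20 min dark; AlphaScreen read.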
L3MBTL1 block: L3MBTL1 (human) inhibition. Q9Y468. AlphaScreen L3MBTL1–H3K9me1 peptide binding. Potency, µM (top dose mostly 57.1 µM), inactives show top-dose activity, negative = inhibition, most hits filed as inhibitors. actives 0.66% (n = 230,000). AID 485360; further: on the % scale 0 is the no-effect control and ±100 the full control effect; nearly all actives have a fitted effect of over 60% in size
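AlphaScreen assay: L3MBTL1 (50 nM final) was preincubated 30 min at room temperature with biotinylated H3(1-15)K9me1 peptide (75 nM final), then 30 min with library compounds; streptavidin donor and nickel chelate acceptor beads (10 ug/mL final) added, 30 min dark.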
Sfp PPTase inh: Sfp phosphopantetheinyl transferase inhibition; Q9F4F7; Biochemical Sfp PPTase activity, qHTS; Potency, µM, without a hit: largest response in the series, negative = inhibition, most hits filed as inhibitors; actives 3.5% (n = 310,000); AID 1490;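 further: the enzyme is Sfp with the accession as filed and its product quenches rhodamine fluorescence; 0% = enzyme reaction without inhibitor and -100% = no enzyme wells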
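Sfp 15 nM + cpd, 15 min RT; start w/ rhodamine-CoA 5 uM, BHQ-2-YbbR 12.5 uM (final); 50 mM Hepes pH 7.6, 10 mM MgCl2, 0.01% NP-40, 0.01% BSA; read 525/598 nm at 0 and 30 min.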
Starred values were filed as active, the others as inactive; ? = inconclusive; nt = no result shown; ! = not confirmed by another sample; [ ] = remark or other dose. Most compounds without a hit are left out; they make up all but 12% or so of the library. The call rests on the fitted dose curve; in most records, active means well fitted curve in the direction sought with a large enough effect; inconclusive means small, poorly fitted or top-dose-only effect, or another doubt; inactive means no such curve, though single readings can be large; an effect the other way counts as inactive or inconclusive. Potency means the concentration at half of the fitted maximal effect.

SMILES	JMJD2A Tudor	HP1b binding inh	G9a inh	BAZ2B block	L3MBTL1 block	Sfp PPTase inh
CCOc1ccc(/C=C2/SC(=S)N(CCC(=O)Nc3ccc(C(=O)O)cc3)C2=O)cc1	10µM*	35µM*	16µM*	32µM*	nt	0%
O=S(=O)(Nc1cccnc1)c1ccccc1	50µM*!	19%	14%[59 µM]	-15%	nt	12%
O=C(NCCc1csc(-c2cccnc2)n1)c1ccc(Br)o1	-18%	56%	20µM*	2%	-9%	20µM*
CCn1c(SCC(=O)N/N=C/c2ccc(C)o2)nnc1-c1ccc(C(C)(C)C)cc1	?	9%	?	-36%	-6%	-7%
COc1ccc(NC(=O)CCS(=O)(=O)c2ccc3c(c2)oc(=O)n3C)cc1	-30%	14%	8%	50µM*	nt	9%
Cc1c(OC(C)C(=O)NCC2CCC(C(=O)O)CC2)ccc2c3c(c(=O)oc12)CCCC3 (stereo not given)	-7%	58%	-9%	-18%	nt	26%
COc1cc(Cl)c(C)cc1NC(=O)CNC(=O)Cn1ccc2ccccc2c1=O	-14%	9%	3%[59 µM]	2%	nt	nt
CN(Cc1ccccc1)C(=O)[C@H](Cc1ccc2ccccc2c1)NC(=O)[C@@H]1C[C@@H](O)CN1C(=O)c1cn(C)c2ccccc12	nt	nt	7%[59 µM]	nt	nt	-7%
Cc1cc(C)nc(NS(=O)(=O)c2ccc(NC(=S)NC(=O)c3cccnc3)cc2)n1	-16%	-2%	50µM*	-17%	-21%	40µM*
COc1ccc(OCCCC(=O)Nc2nc(C)c(C(C)=O)s2)cc1	?	-5%	8%[0.501 µM]	2%	7%	13%
Cc1nn(C(C)C(=O)NCCN2CCCC2)c(=O)c2c1sc1ccccc12 (stereo not given)	-27%	5%	-5%	-20%	nt	23%
Cc1cc2c(Nc3ccccc3)ncnc2s1	-5%	24%	?	-13%	11%	0%
O=c1cc2c(n[nH]1)-c1ccccc1CC2	6%	23%	1%	4%	nt	15%
COc1ccc(NC(=O)CSc2nnc(Cc3cccn3C)n2-c2ccc(OC)cc2)cc1	-20%	18%	45µM*	50µM*	-12%	4%
COc1cc(C(=S)N2CCOCC2)ccc1OC(=O)c1cc([N+](=O)[O-])c(C)c([N+](=O)[O-])c1	-28%	-5%	?	5%	0%	-9%
CCOC(=O)c1cc(NC(=O)/C=C\C(=O)O)ccc1Cl	-13%	45%	?	?	-20%	-1%
C#CCN1C(=O)C(O)(CC(=O)/C=C/c2ccco2)c2ccccc21 (stereo not given)	-35%	17%	50µM*	?	-19%	35µM*
CCc1ccc2[nH]c(=O)c(C(c3nnnn3Cc3ccco3)N3CCC(C)CC3)cc2c1 (stereo not given)	-34%	10%	56µM*	5%	nt	6%
CCC(=O)N1c2ccc(S(=O)(=O)N3CCN(c4ccccc4Cl)CC3)cc2CC1C (stereo not given)	-20%	4%[57 µM]	14%	-18%	nt	12%
CCn1c(=O)cc(OCC(=O)NCc2ccc(C)o2)c2ccccc21	-24%	-4%	?	4%	-5%[11.4 µM]	32µM*
CCOc1ccc2oc(C(=O)Nc3ccc(N4CCOCC4)cc3)c(C)c2c1	-5%	35%	13µM*	-6%	nt	9%
NC(=O)[C@@H]1[C@@H]2C(=O)N(c3ccc(F)cc3)C(=O)[C@@H]2[C@H]2C=Cc3ccccc3N21	-34%	?	8.9µM*	-36%	nt	56µM*
CCOC(=O)Cc1csc(NC(=O)NC2(C(F)(F)F)Oc3ccccc3O2)n1	-6%	13%	8.9µM*	?	nt	45µM*
CCCCC(c1nnnn1CCOC)N1CCN(C(=O)c2ccco2)CC1 (stereo not given)	12%[11.4 µM]	30%	?	50µM*	nt	0%
